In all, about 300,000 compounds went through this assay and about 2,500 (0.83%) were called active.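 The calls were made as follows: active = inhibition above the mean of all tested compounds plus 3 SD, set per screening campaign (cut at about 24% in these data); inactive = the rest.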 What follows is part of a selection rich in actives, with near analogues and random picks from the rest.
Tested on: tRNA 2'-phosphotransferase TPT1 (Candida albicans SC5314)
Assay: Candida albicans TPT1 enzyme inhibitors, primary screen, biochemical, fluorescence polarization (AID 1962);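 also: plate controls were DMSO alone for no effect and ferristatin control at 100 nM for full effect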
Conditions: recombinant caTPT1, FP RNA substrate dephosphorylation; at 5 µM; hits give high values

inhibition, inactive:
Cc1cccc(NC(=O)c2cccc(S(=O)(=O)N3CCCC3)c2)n1 -1.41%, CC1CCCCC1NC(=O)CSc1nnc(-c2ccncc2)n1CCCN(C)C (stereo not given) -2.27%, O=C(c1cccc(F)c1)N1CCN(c2ccc([N+](=O)[O-])c(N3CCCCC3)c2)CC1 -2.61%, Cc1ccc(C(=O)N2CCN(C(=O)N3CCOCC3)CC2)cc1 -1.08%, Cc1c(C(=O)N2CCCc3ccccc32)oc2ccccc12 -2.42%, Cc1nc2ccccc2cc1C(=O)N/N=C/c1ccc([N+](=O)[O-])cc1 1.45%, COC(=O)Cc1[nH]n(-c2nc3ccccc3s2)c(=O)c1C(C)=Nc1ccc(OC)cc1 1.09%, CCCCCCSc1ccc([C@@H]2[C@@H]3C(=O)N(CC)C(=O)[C@@H]3[C@]3(C(=O)OC)CCCCN23)cc1OC 1.68%, CN(C)c1ccnc2sc(C(=O)c3ccccc3)c(N)c12 2.61%, N#C/C(C(=O)N1CCOCC1)=C1/SC(Cc2ccc(F)cc2)C(=O)N1c1ccccc1 (stereo not given) 19.8%, NC(=O)NCCCC(=O)O -0.59%, Cc1ccc(Oc2nc3ccccc3n3c(C)nnc23)cc1 -2.63%, Cc1ccccc1OC/C(O)=C(\C#N)c1nc2ccccc2[nH]1 2.58%, COc1ccc2c(c1)CCNC2Cc1ccc(OC)c(O)c1 (stereo not given) -2.2%, COc1cc(/C=C2/C(=O)NN(c3ccc(F)cc3)C2=O)cc([N+](=O)[O-])c1O -1.74%, O=C(Nc1cc(-c2ccccc2)nn1-c1ccccc1F)c1ccc([N+](=O)[O-])cc1 1.59%, Cc1ccc(NS(=O)(=O)c2ccc(N/N=C/c3ccccc3OCC(=O)O)c([N+](=O)[O-])c2)c(C)c1 -2.41%, COc1ccc(NC(=O)CN(C)C(=O)c2ccc(COc3ccccc3)o2)cc1 1.15%, CN(C)Cc1c(C(=O)N/N=C/c2ccccc2OCc2ccc(F)cc2)nnn1-c1nonc1N 2.3%, Cc1cc(C)c(S(=O)(=O)N2C=CC(C(F)(F)F)=NCC2)c(C)c1 -0.62%, CCOc1cc(NC(=O)c2ccccc2C(=O)O)c(OCC)cc1NC(=O)c1ccccc1F 2.36%, Cc1ccc2c(c1)C(c1ccccc1)N(C(=O)c1ccc(S(=O)(=O)N3CCOCC3)cc1)CC(=O)N2 (stereo not given) 1.61%, COc1ccc(-c2cc3nc(C)c(CCC(=O)NC(C)CCc4ccco4)c(C)n3n2)c(OC)c1 (stereo not given) 0.65%, Nc1nonc1-n1nnc(C(=O)N/N=C/c2ccccc2O)c1CN1CCCC1 -0.45%, COC1=C/C(=C/c2c(N)n3nc(CC(=O)N4CCOCC4)sc3nc2=O)C=CC1=O 9.73%, CCCCCCCCn1c2c(c(=N)c3c1CCC3)CCCC2 -2.44%, O=C(CSc1nnc(Nc2ccccc2)s1)Nc1cccnc1Cl -0.7%, COCCCNC(=O)Cn1c(=O)n(Cc2ccccc2Cl)c(=O)c2cc(OC)c(OC)cc21 1.46%, CC(=O)Nc1ccc(S(=O)(=O)NCC(=O)OCc2cc(=O)oc3ccc4ccccc4c23)cc1 2.61%, CC1CCN(C(=O)c2ccc3c(=O)n4c(nc3c2)CCCCC4)CC1 -0.96%, O=C(Nc1ccc(Cl)c(Cl)c1)N1CC=C(c2ccccc2)CC1 -0.49%, CCC(C)CCN1CCN=C1N(C)C (stereo not given) 0.6%, Cc1ccccc1OCCOc1ccc([N+](=O)[O-])cc1/C=N/n1cnnc1 2.12%, Cc1cc(C)nc(N/N=C/c2ccc([N+](=O)[O-])o2)n1 -2.07%, Cc1cccc(C2=N/C(=C/c3cccs3)C(=O)O2)c1 -1.73%, CCCCCCc1ccc(O)cc1O 2.21%, Cc1ccc(S(=O)(=O)N2[C@@H](c3cccc(Cl)c3)C(C(=O)O)=CC[C@H]2c2ccc(Cl)c(Cl)c2)cc1 0.18%, Cn1cc[n+](C)c1COc1ccc(C=O)cc1 -0.82%, Cc1nc(-c2ccc(Cl)cc2)sc1C1(C)CC(c2ccccc2F)=NO1 (stereo not given) 1.26%, Cc1cccc(NS(=O)(=O)c2cc(Cl)ccc2Cl)n1 -0.05%, CSCCC(NC(=O)c1ccc(Cl)cc1Cl)C(=O)NNC(=O)c1csc(N2CCOCC2)n1 (stereo not given) 1.09%, Cc1ccc(N2CCN(c3ccc([N+](=O)[O-])cn3)CC2)c(C)c1 -2.01%, CCCCNc1ccc(C(=O)Nc2cccc(C)n2)cc1[N+](=O)[O-] 3.18%, COc1ccc2cc(C(=O)C3CCCN(C(=O)c4sc(C)nc4C)C3)ccc2c1 (stereo not given) -0.57%, COCCN(C(=O)c1ccccc1F)c1c(N)n(Cc2ccccc2)c(=O)[nH]c1=O 1.87%, COCCn1cnc2c1c(=O)n(CC(=O)NN)c(=O)n2Cc1ccccc1 -3.43%, O=C(CCc1ccccc1)Nc1ccnn1C1CCN(Cc2ccc(OCCO)cc2)CC1 -3.8%, Cc1ccc(C(=O)NCC(=O)OCC(=O)Nc2cccc(S(=O)(=O)N3CCCC3)c2)cc1C -0.56%, CC(C)(C)c1ccc(C(=O)NCCn2c(N)c(C#N)c3nc4ccccc4nc32)cc1 9.05%, C#CCOCCOCCOCCNc1nc(N2CCN(C(=O)CCCCCCCCCCNC(=O)[C@H](CCCCN)n3cc(C)nn3)CC2)nc(N2CCN(C(=O)CCCCCCCCCCNC(=O)[C@H](CO)n3cc(CCCSC)nn3)CC2)n1 0.52%, Cc1ccc(S(=O)(=O)N2[C@@H](c3ccccc3F)C(C(=O)O)=CC[C@H]2c2ccc(Cl)cc2)cc1 -4.36%, CCCCNC(=O)Nc1c(C)cc(SC#N)cc1C -6.37%, OCC[C@H]1C[C@H](O)[C@@H](O)[C@]2(Cc3ccccc3CO2)O1 1.4%, Cn1cc(CN2CCCCC2c2ccccn2)c(-c2ccc3c(c2)OCCO3)n1 (stereo not given) -1.42%, Cc1ccc2[nH]c(=O)c(CC=C(Cl)Cl)c(C)c2c1 1.23%, COCC(=O)Nc1c(I)c(C(=O)NCC(O)CO)c(I)c(C(=O)N(C)CC(O)CO)c1I (stereo not given) 1.86%, O=C(C1CCCO1)N1CCN(C(=S)NC2CC2)CC1 (stereo not given) -3.35%, OCC[C@H]1C[C@@H](O)[C@H](O)[C@@]2(OCCc3ccccc32)O1 0.6%, CCc1ccc(C(CNc2nc(C(F)(F)F)nc3ccccc23)N(C)C)cc1 (stereo not given) -2.4%, COc1ccc(/C=C2\SC(=S)N(CC(=O)NNC(=O)c3ccncc3)C2=O)cc1 -4.74%, Cc1nn(C(C)CC(=O)O)c(C)c1C (stereo not given) 0.87%, COc1ccc(C2=NOC3(CC(=O)N(c4ccc(Cl)cc4)C3=O)C2)c(OC)c1 (stereo not given) -4.26%, CC(C)C[C@@H](N)c1nnc(SCC(=O)c2ccc(Cl)cc2)o1 3.05%, CCN1C(=O)N[C@@H](c2ccccc2)[C@H](C(C)=O)[C@H]1C 1.78%, O=C(O)CCCC(=O)Nc1ccc(Oc2cccc(C(F)(F)F)c2)nc1 -1.11%, Cc1ccc2[nH]c(=O)c(CC(=O)O)c(-c3ccccc3)c2c1 -1.99%, CCOC(=O)NC(=O)/C(C#N)=C\c1ccccc1 -1.78%, CCOC(=O)C(C)N(c1ccccc1Cl)S(C)(=O)=O (stereo not given) 0.94%

inhibition, active:
Cc1sc2nc(COC(=O)C(NC(=O)c3ccc(Cl)cc3Cl)C(C)C)[nH]c(=O)c2c1C (stereo not given) 33.1%, COc1ccc(Cc2nc(-c3ccccn3)no2)cc1OC 48.4%, CCOc1ccc2nc(/N=C/c3nc(-c4ccccc4)oc3O)sc2c1 46.7%, O=C1NC(=O)C2C1C(c1ccc([N+](=O)[O-])cc1)=NN2Cc1ccccc1 (stereo not given) 32.4%, CCN(CC)c1ccc(/C=N/Nc2nc(C)cc(C)n2)c(O)c1 25.2%, C=CCC1=C/C(=C\c2c(N)n3nc(CC(=O)N4CCOCC4)sc3nc2=O)C=C(OC)C1=O 37%, CN(c1ccccc1)c1ccc(/C=c2\s/c(=C(/C#N)C(=O)C(C)(C)C)n(Cc3ccco3)c2=O)cc1 151%, Cc1ccc(CC2S/C(=C(/C#N)C(=O)N3CCOCC3)N(c3ccccc3)C2=O)cc1 (stereo not given) 27.6%, CC(=O)c1cc(NC(=O)c2ccccc2)c(=O)oc1/C=C/N(C)C 110%, Cc1cc(O)c(C(=O)/C=C/c2c(F)c(F)c(F)c(F)c2F)c(=O)o1 44.1%, Cc1ccc(C)c2[nH]c(=O)c(CCNC(=O)CC(C)C)cc12 51.6%, Cc1c(CC(=O)N2CCN(C(=O)C3COc4ccccc4O3)CC2)c(=O)oc2c(O)c(O)ccc12 (stereo not given) 51%, CC(C)c1ccc(Nc2nnc(SCC(=O)c3nnc(-c4ccccc4)o3)s2)cc1 42%, COc1cc(/C=C(\C#N)c2nc3c(s2)CC(C)CC3)ccc1O (stereo not given) 128%, NNC(=O)c1oc2nc(-c3ccccc3)cc(-c3ccco3)c2c1N 79.6%, Cc1c(C(=O)OC(C)C)sc(NC(=O)c2cccnc2)c1C#N 31.6%, NC(=O)c1c(Nc2nc3c(F)cccc3s2)sc2c1CCCC2 85.5%

Reference: PubChem BioAssay AID1962 (The Scripps Research Institute Molecular Screening Center, 2009)
